40 sequences from the OligoGym collection can be followed below.
Note: reference of the scale not given here.

The first test has as its target NEUROD6. Kind of test: pooled miR-30 sensor sort-seq; sequence = guide strand. The settings on record: shRNA.
Take TTTGTTGTCTTTTTTTTCCTAA: the sensor-assay potency score (higher = more potent) is -0.154. Sequence TTTAATTCATCTTGCATTGTGA displayed a sensor-assay potency score (higher = more potent) of -0.0595. As to AATAGTTGAAACACACTTCAGA, the sensor-assay potency score (higher = more potent) is -0.228. Still for that read-out and setting: the figure for TCAGAAACTAGTAAACACCTTA is 0.248; for TTGTCTTAATTAGACAGGGGAG it is -1.08; for TAATTCATCTTGCATTGTGAGA it is -0.914.

A further test addresses NF1. The test is described as above. The settings on record: shRNA.
Consider TTTGCTTTGAAAACGGTCCTGC, for which the sensor-assay potency score (higher = more potent) worked out at 0.844. On to TAGCAGTAACTCTTTGTCGTTT, for which the sensor-assay potency score (higher = more potent) was -0.737. On the same count and under the same terms, the result for TAGAAGGAATATCACATCCTAC reads -0.685.

With TTGTAGGACAATCAGATGCTAT, the sensor-assay potency score (higher = more potent) was -0.838. With TACTAAGAAAGTAACAACGTGG, the sensor-assay potency score (higher = more potent) amounted to 0.245. Sequence TAACTGATGAAGAACCAGCAGA yielded a sensor-assay potency score (higher = more potent) of -0.956.

As for TATTCTACCATCTTATTCCTAA, the sensor-assay potency score (higher = more potent) was -0.177. TATTACTGTAGCTTCTATCAGA: the sensor-assay potency score (higher = more potent) was -0.358. Still for that read-out and setting: the figure for TAAAATAGCAATATCATCCCAC is 0.315; for TTTGTAGATAGGTAGCACCATA it is -1.19.

The target in a further test is NFE2L1. The description is as above. The conditions noted are these: shRNA.
Regarding TAAGTCTCCACTGACTGGGGGG, the sensor-assay potency score (higher = more potent) was -0.685. Still for that read-out and setting: the result for TTGAATATTGGGCATCTCCTTT reads -0.276. For TTAGCAGCTTTGAATATTGGGC, the sensor-assay potency score (higher = more potent) was -0.506. Still for that read-out and setting: the result for TTGATGATTTTGTCATTGGTGA reads -0.465; that for TTATGCTGGAAATGTCTGCTGG, -0.294. Sequence TTTCGCTTTCTCGCACCCCGTT displayed a sensor-assay potency score (higher = more potent) of -0.883. For the sequence TTCCTGTACACTGACCCGCAGT, the sensor-assay potency score (higher = more potent) is -0.906. On the same count and under the same terms, the result for TAATTGTCCAGGTCTATGCTCT reads -0.487; that for TCGTCCGTTCTCATCTCGCAGC, -1.23. The same measure, in the same setting: the figure for TTACTCAACACAAGCATTCTAG is 0.0111; for TTGTCCAGGTCTATGCTCTTGG it is -0.582; for TAAGTATCCACGTCCACCCGTA it is 0.169.

In the next test the target is NFYC. The test is described as above. The settings on record: shRNA.
TATTGCATCTTTCTGCTGGAGA: the sensor-assay potency score (higher = more potent) is -0.521. The sequence TAAGCGGATATACTGCAGCTGG returned a sensor-assay potency score (higher = more potent) of -0.727. On the same count and under the same terms, the result for TTGCTGGATCTGGTAGAGCTGC reads -1.31; that for TGTGTTAGTGATGATCTGCTGC, 0.227. Same read-out and setting: the figure for ATCTCTTGGAACAATATCGATG is -1.33. On the same count and under the same terms, the result for TAATCTTCTTAATACGAGCCAG reads -0.951; that for TAGCATTGGACACACACTCAAC, -0.948. In the case of TTATCTTCTGTGTGAATCCAGG, the sensor-assay potency score (higher = more potent) was -0.977. With AAATATTGCATCTTTCTGCTGG, the sensor-assay potency score (higher = more potent) was 0.522.

Turning to TCTTGGAACAATATCGATGAGA, the sensor-assay potency score (higher = more potent) is -0.931. On the same count and under the same terms, the figure for TTGAGTGCCTGATACAGGCTGG is -0.146. The same measure, in the same setting: the result for TAGAGCTGCTGTCCATCTGTGA reads -0.297.
